Compounds with a hit are over-represented: about 2.4% of the library has one in this group of screens.
FEN1 inh-1: blocks human flap endonuclease 1. Potency, µM (doses to about 114 µM), for inactives: top-dose activity change, negative = inhibition, hits mostly inhibitors. 390,000 tested, 0.35% active. P39748. AID 588795. Recombinant FEN1 flap cleavage, fluorescence, 15 min; also: potency is read from the fitted curve at half-maximal effect; % is scaled to controls: 0 for no effect and ±100 for the full control effect; nearly all actives have a fitted effect of over 65% in size
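Read-out was taken twice, immediately and after 15 min, following addition of 50 nM substrate to 10 nM FEN1 that had sat with test compound for 15 min at room temperature. Curves came from a four-parameter Hill model.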
Pol beta inh: blocks human DNA polymerase beta activity; P06746; Pol beta primer extension/strand displacement, fluorescence kinetic; Potency, µM (top dose mostly 114 µM), for inactives: at the top dose activity change, negative = inhibition, actives largely listed as inhibitors; 340,000 tested, 1.3% active; AID 485314; also: potency is read from the fitted curve at half-maximal effect; % is scaled to controls: 0 for no effect and ±100 for the full control effect
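Human Pol beta at 10 nM; strand-displacement substrate 50 nM final. Compound exposure 15 min at room temperature before start, reaction 10 min at room temperature.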
POLI inh: blocks human DNA polymerase iota activity | Potency, µM (doses to about 115 µM), without a hit: top-dose activity, negative = inhibition, usual class: inhibitors | Pol iota fluorescent replication assay, 10 min | AID 588590 | 390,000 tested, 1% active; also: potency is read from the fitted curve at half-maximal effect
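Fluorescent replication assay read twice, at 0 min and 10 min after adding 50 nM (final) substrate. Enzyme (10 nM) and compounds were first incubated 15 min at room temperature; enzyme-free buffer wells were negative controls.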
Pol kappa inh-1: DNA polymerase kappa (human) inhibition; Q9UBT6; purified Pol kappa, fluorescent DNA synthesis assay, 10 min; Potency, µM (highest dose often 107 µM), for inactives: at the highest dose activity, negative = inhibition, most hits filed as inhibitors; 400,000 tested, 0.53% active; AID 588579; also: potency is read from the fitted curve at half-maximal effect; % is scaled to controls: 0 for no effect and ±100 for the full control effect
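Pol kappa 10 nM + cpd, 15 min RT; start w/ substrate 50 nM final; fluorescence kinetic read, 0 and 10 min. Neg ctrl: buffer, no enzyme.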
WRN helicase inh: inhibitors of human WRN helicase; Q14191; WRN helicase unwinding, fluorescent forked duplex, kinetic; Potency, µM (top dose mostly 114 µM), for inactives: at the top dose activity change, negative = inhibition, most hits filed as inhibitors; 360,000 tested, 0.46% active; also: potency is read from the fitted curve at half-maximal effect; % is scaled to controls: 0 for no effect and ±100 for the full control effect; nearly all actives have a fitted effect of over 55% in size
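Fluorescence dequenching readout, ex 525 nm/em 598 nm, kinetic mode: forked duplex DNA (100 nM final) with adjacent fluorophore and quencher unwound by WRN (20 nM final) with 2 mM ATP. Compound preincubation 15 min, room temperature.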
Pol eta inh-1: DNA polymerase eta (human) inhibition; recombinant Pol eta, fluorescent DNA replication assay; AID 588591; Potency, µM (top dose mostly 114 µM), inactives show at the top dose activity change, negative = inhibition, actives largely listed as inhibitors; Q9Y253; 390,000 tested, 1.2% active; also: potency is read from the fitted curve at half-maximal effect; % is scaled to controls: 0 for no effect and ±100 for the full control effect
Target sequence (Q9Y253 whole entry, looked up): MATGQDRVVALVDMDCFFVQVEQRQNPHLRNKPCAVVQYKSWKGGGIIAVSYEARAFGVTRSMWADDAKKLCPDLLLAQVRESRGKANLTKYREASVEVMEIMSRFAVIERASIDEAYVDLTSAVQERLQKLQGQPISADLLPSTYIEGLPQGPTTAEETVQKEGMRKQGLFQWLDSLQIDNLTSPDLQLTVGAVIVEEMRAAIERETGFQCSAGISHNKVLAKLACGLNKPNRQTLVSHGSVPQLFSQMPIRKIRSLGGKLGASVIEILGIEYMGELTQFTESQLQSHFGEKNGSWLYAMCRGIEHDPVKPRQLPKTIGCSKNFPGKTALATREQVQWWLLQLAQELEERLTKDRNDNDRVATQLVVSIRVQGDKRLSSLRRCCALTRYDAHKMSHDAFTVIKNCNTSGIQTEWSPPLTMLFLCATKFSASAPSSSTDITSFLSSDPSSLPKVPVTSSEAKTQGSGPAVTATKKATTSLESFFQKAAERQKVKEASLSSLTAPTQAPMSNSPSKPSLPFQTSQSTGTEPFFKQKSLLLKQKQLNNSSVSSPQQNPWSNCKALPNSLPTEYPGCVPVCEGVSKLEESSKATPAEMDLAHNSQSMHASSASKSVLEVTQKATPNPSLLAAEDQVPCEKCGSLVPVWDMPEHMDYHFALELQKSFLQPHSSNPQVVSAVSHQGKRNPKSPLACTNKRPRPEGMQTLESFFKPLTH
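Fluorescent replication assay: 50 nM final substrate added after a 15 min room-temperature compound preincubation with 10 nM enzyme. Signal taken at 0 min and again at 10 min.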
PGK validate: TbPGK inhibition, hit validation. shares compounds with Pol kappa inh-1. TbPGK coupled GAPDH assay, Kinase-Glo luminescence. Potency, µM (highest dose often 57.5 µM), without a hit: top-dose activity change, negative = inhibition, usual class: inhibitors. 500 tested, 79% active. AID 686980; also: potency is read from the fitted curve at half-maximal effect; % is scaled to controls: 0 for no effect and ±100 for the full control effect; nearly all actives have a fitted effect of over 65% in size
POLI cherry-pick: Inhibitors of human DNA polymerase iota, confirmation. shares compounds with Pol kappa inh-1. Pol iota primer extension, TAMRA/BHQ fluorescence. Potency, µM, usual class: inhibitors. 1,500 tested, 77% active. AID 720496; also: potency is read from the fitted curve at half-maximal effect
GALK confirm: confirmation of human galactokinase (GALK) inhibitors. purified GALK, Kinase-Glo ATP depletion luminescence. shares compounds with Pol eta inh-1. Potency, µM (series often up to 115 µM), for the others: at the top dose activity, negative = inhibition, actives largely listed as inhibitors. 150 tested, 70% active
GALK redox cs: generates H2O2 by redox cycling, flagging GALK artifacts; 150 tested, 40% active; shares compounds with Pol eta inh-1; Potency, µM (top dose mostly 115 µM), for the others: top-dose activity change, negative = H2O2 signal, hits mostly inhibitors; Phenol red-HRP H2O2 redox cycling, absorbance 600 nm
HEK293 tox: HEK-293 cytotoxicity, GALK inhibitor secondary | 170 tested, 10% active | AID 2547 | HEK-293 viability, ATP luminescence (CellTiter-Glo), 24/48 h | Potency, µM (top dose mostly 46.1 µM), for inactives: at the highest dose activity change, negative = cytotoxicity, actives largely listed as inhibitors | shares compounds with Pol eta inh-1; also: potency is read from the fitted curve at half-maximal effect; % is scaled to controls: 0 for no effect and ±100 for the full control effect
Pol kappa inh-2: Pol kappa (human) inhibition, cherry-pick confirmation; shares compounds with Pol eta inh-1; purified Pol-kappa, fluorescent strand-displacement substrate; Potency, µM, hits mostly inhibitors; 920 tested, 76% active; also: potency is read from the fitted curve at half-maximal effect
Pol eta inh-2: Pol eta (human) inhibition, cherry-pick confirmation; shares compounds with Pol eta inh-1; Pol eta primer extension, TAMRA/BHQ fluorescence, 10 min; Potency, µM, hits mostly inhibitors; 2,600 tested, 64% active; AID 720502; also: potency is read from the fitted curve at half-maximal effect
FEN1 inh-2: confirmation of human FEN1 inhibitors; 880 tested, 79% active; FEN1 flap cleavage, TAMRA/BHQ2 fluorogenic DNA substrate; Potency, µM, usual class: inhibitors; shares compounds with FEN1 inh-1; also: potency is read from the fitted curve at half-maximal effect; nearly all actives have a fitted effect of over 60% in size
* = called active by the depositor; ? = inconclusive; / = no result shown; [ ] = remark or other dose. Calls follow the shape of the dose curve; as a rule, active = well fitted curve in the direction sought with a large enough effect; inconclusive = small, poorly fitted or top-dose-only effect, or another doubt; inactive = no such curve, though single readings can be large; an effect the other way counts as inactive or inconclusive.

SMILES | FEN1 inh-1 | Pol beta inh | POLI inh | Pol kappa inh-1 | WRN helicase inh | Pol eta inh-1 | POLI cherry-pick | Pol eta inh-2 | others
COC(=O)[C@]1(C)CC[C@@]2(C)CC[C@@]3(C)C4=CC=C5C(=CC(=O)C(O)=C5C)[C@@]4(C)CC[C@@]3(C)C2C1 (some centres undefined) | / | / | / | 5%[60.1 µM] | / | / | / | /
CC[C@H](C)[C@H](NC(=O)[C@@H](N)Cc1ccc(O)cc1)C(=O)NCC(=O)N[C@@H](CO)C(=O)N[C@@H](CCCN=C(N)N)C(N)=O | / | / | / | 19%[60.1 µM] | / | / | / | /
CO[C@H]1[C@@H](O)CC(OC2[C@@H](O)CC(OC3[C@@H](O)C[C@H](OC4CC[C@@]5(C)C(CCC6C5CC(O)[C@]5(C)[C@H](C7=CC(=O)OC7)CCC65O)C4)O[C@@H]3C)O[C@@H]2C)O[C@@H]1C (some centres undefined) | / | / | / | 0%[19.4 µM] | / | / | / | /
CC(N)(COP(=O)(O)Oc1ccccc1)C(=O)O (centres undefined) | / | / | / | 4%[19.4 µM] | / | / | / | /
CCOC(=O)c1ccccc1N | -3% | / | 9% | 1% | -7% | -6% | / | /
Cc1cccc(N2C(=O)/C(=C/c3ccc(CN(CCC#N)S(C)(=O)=O)o3)C(=O)NC2=S)c1 | ? | 20µM* | 8.9µM* | 22µM* | 28µM* | 6.3µM* | 67* | ? | Pol kappa inh-2=11*
CC(=O)Nc1ccc(N=Cc2c(O)n(Cc3ccco3)c(=O)[nH]c2=O)cc1 | -33% | 25µM* | 45µM* | ? | ? | ? | 60* | 76* | Pol kappa inh-2=?
O=C1NC(=O)N(CCC2=CCCCC2)C(=O)/C1=C/c1cccs1 | ? | ? | ? | -40% | ? | ? | / | ?
CN[C@@H](Cc1c[nH]c2ccccc12)C(=O)O | / | / | / | -8%[19.4 µM] | / | / | / | /
Cn1cccc1/C=C1/C(=O)NC(=S)N(Cc2ccc(F)cc2)C1=O | -23% | ? | 20µM* | ? | 56µM* | 13µM* | 21* | 11* | FEN1 inh-2=?
Cc1ccc(N2C(=O)NC(=O)/C(=C/c3ccoc3)C2=O)cc1 | 35µM* | ? | 7.9µM* | 22µM* | 32µM* | 3.2µM* | 12* | 17* | PGK validate=0.92µM*;FEN1 inh-2=60*
COCCCn1c(N)c(C(=O)NCc2ccco2)c2nc3ccccc3nc21 | -10% | -35% | 83% | -10% | 0% | -13% | / | / | GALK confirm=?;GALK redox cs=-4%;HEK293 tox=?
CC(C)c1ccc(C(c2c(O)c3ccccc3oc2=O)c2c(O)c3ccccc3oc2=O)cc1 | / | / | / | / | -15%[11.6 µM] | 22µM* | ? | ? | Pol kappa inh-2=38*
C[C@H](NC(=O)[C@@H](N)Cc1ccc(O)cc1)C(=O)N[C@@H](Cc1ccccc1)C(=O)N[C@@H](Cc1ccccc1)C(N)=O | / | / | / | -1%[19.4 µM] | / | / | / | /
O=C1NC(=O)N(Cc2ccco2)C(=O)/C1=C/c1cccn1CCOc1ccccc1Cl | -9% | 25µM* | 11µM* | ? | ? | 14µM* | 67* | 30* | Pol kappa inh-2=60*
Cc1ccccc1-n1c(C)cc(/C=C2/C(=O)NC(=O)N(Cc3ccco3)C2=O)c1C | -15% | -9% | ? | ? | -14% | ? | / | / | FEN1 inh-2=?
O=C(O)CCn1cc(C=C2C(=O)NC(=O)NC2=O)c(-c2ccc(Br)cc2)n1 | 12% | 22% | ? | -16% | ? | 11% | / | /
Cc1cc(/C=C2\C(=O)NC(=O)N(c3ccc(Cl)cc3)C2=O)c(C)n1C | -2% | 1% | -13% | -19% | -5% | -6% | / | /
COc1ccc(N2C(=O)/C(=C/c3ccc(C)o3)C(=O)NC2=S)c(OC)c1 | ? | 40µM* | 11µM* | 50µM* | ? | 10µM* | 47* | 17* | Pol kappa inh-2=3.4*
CN1/C(=C\C=C2C(=O)NC(=S)NC2=O)C(C)(C)c2ccccc21 | 40µM* | ? | -9% | 52% | 14% | 79µM* | ? | 85* | Pol kappa inh-2=60*;FEN1 inh-2=76*
COc1ccc(/C=C2\C(=O)NC(=S)N(C)C2=O)cc1C | 50µM* | 30% | ? | 50µM* | 20µM* | 2.8µM* | / | / | PGK validate=4.1µM*
Cc1cccc(Oc2nc3c(C)cccn3c(=O)c2/C=C(\C#N)c2nc3ccccc3s2)c1 | ? | -17% | -10% | -12% | / | 50µM* | / | ? | Pol kappa inh-2=42*;FEN1 inh-2=67*
CCC(C)N1C(=O)/C(=C\c2ccc(N3CCCCCC3)cc2)C(=O)NC1=S (centres undefined) | -5% | -23% | 87% | -13% | ? | 6% | / | /
CC(C)C[C@H]1C(=O)N2CCCC2[C@]2(O)O[C@](NC(=O)[C@@H]3C=C4c5cccc6[nH]c(Br)c(c56)C[C@H]4N(C)C3)(C(C)C)C(=O)N12 (some centres undefined) | / | -7%[57.1 µM] | -11%[58.9 µM] | -7%[19.4 µM] | / | -10%[57.1 µM] | / | /
CC1[C@H]2Cc3ccc(O)cc3[C@]1(C)CCN2C (some centres undefined) | 3% | / | -5% | 0% | 0% | -2% | / | /
CC1(C)OC(c2ccccc2)=C/C(=C/C=C2C(=O)NC(=S)NC2=O)O1 | ? | 50µM* | ? | ? | 8.9µM* | ? | 67* | 76* | FEN1 inh-2=85*
CN1C(=O)[C@]23CC4=CC=C[C@H](O)[C@H]4N2C(=O)[C@@]1(CO)SS3 | / | / | / | 3%[60.1 µM] | / | / | / | /
[Cl-].[Cl-].[Hg+2] | / | / | / | -29%[60.1 µM] | / | / | / | /
